Sampled rows, rich in hits. Any-hit rate of the full collection: about 2.2%.
Mito fusion act: mitochondrial division inhibition or fusion activation. S. cerevisiae fusion-defective mutant growth rescue, CellTiterGlo 48 h. Potency, µM (top dose mostly 46.1 µM), without a hit: top-dose growth rescue (activation), usual class: activators. 0.23% of 320,000 active. AID 485298; also: % of control where 0% means no effect; nearly all actives have a fitted effect of over 45% in size
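Read-out: ATP-based luminescence (CellTiterGlo, 10 min ambient) reporting growth of fusion-defective ts yeast after 48 hours at 37C on glycerol/ethanol YPEG medium in the presence of compound.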
FUS suppressor: FUS proteinopathy suppression in yeast | S. cerevisiae FUS-expressing, growth rescue, OD600, 24 h | Potency, µM (series often up to 76.6 µM), most hits filed as activators | 0.24% of 390,000 active | AID 1347120;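 also: plate controls were DMSO vehicle for no effect and reference control for full effect; nearly all actives have a fitted effect of over 55% in size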
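Read-out: OD at 600 nm after 24hr at 30C, reporting rescue of FUS-induced yeast toxicity. Cells at OD 0.005 in galactose (2%) minimal medium; compounds tested in a dilution series; CP55940 titration from 92uM final as control.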
aSyn yeast inh: rescues yeast growth from alpha-synuclein toxicity; Yeast expressing alpha-synuclein, growth rescue, BacTiter-Glo, 24 h; Potency, µM (doses to about 46.1 µM), inactives show at the top dose growth rescue (activation), usual class: activators; 0.14% of 370,000 active; AID 652106; also: % of control where 0% means no effect; nearly all actives have a fitted effect of over 65% in size
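Readout is rescue of growth in alpha-synuclein-expressing yeast, so inhibitors of toxicity appear as activators. Growth after 24 hr at 30 deg C in galactose medium is quantified by luminescence.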
Abeta rescue: compounds reversing amyloid beta toxicity in yeast; yeast expressing A-beta42, growth rescue, OD600, 48 h; response scale: 0% DMSO, 100% iron-clioquinol control; Potency, µM (series often up to 46.1 µM), hits mostly activators; 0.063% of 410,000 active; also: nearly all actives have a fitted effect of over 55% in size
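Yeast growth medium received pinned compounds, then yeast cells expressing toxic A-beta were added; plates incubated at 30 C for 48 hr. Growth read as absorbance at 600 nm, normalized to DMSO and equimolar FeCl3 plus clioquinol controls.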
TDP-43 yeast inh: TDP-43 toxicity inhibition in yeast. TDP-43 expressing yeast growth rescue, BacTiter-Glo, 24 h. AID 652104. Potency, µM (doses to about 46.1 µM), inactives show top-dose growth rescue (activation), most hits filed as activators. 1.8% of 410,000 active; also: % of control where 0% means no effect; nearly all actives have a fitted effect of over 50% in size
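Yeast cells expressing TDP-43 under galactose induction are exposed to compounds for 24 hr at 30 deg C. BacTiter-Glo luminescence measures growth, so protective compounds score as activators.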
The depositor's hits bear a star; [ ] = remark or other dose. Calls follow the shape of the dose curve; as a rule, active = well fitted curve in the direction sought with a large enough effect; inconclusive = small, poorly fitted or top-dose-only effect, or another doubt; inactive = no such curve, though single readings can be large; an effect the other way counts as inactive or inconclusive. Potency is read from the fitted curve at half-maximal effect.

Results for CNc1c(Br)cc(C=O)cc1Br ?
aSyn yeast inh: 2%

What do the screens show for `C#CCSc1nc(C)cc(C(=O)OCC)c1C#N`?
Mito fusion act: 7%; FUS suppressor: inactive; aSyn yeast inh: -5%; Abeta rescue: inactive; TDP-43 yeast inh: 14µM*

How did C[C@]12c3[nH]c4ccc(Cl)cc4c3CCN1C(=O)[C@@H](CC(=O)NCC13CC4CC(CC(C4)C1)C3)C[C@@H]2C(=O)N1CCOCC1 do in these assays?
FUS suppressor: inconclusive; aSyn yeast inh: 11%; Abeta rescue: inactive; TDP-43 yeast inh: 20%

Results for CC1(C(=O)NS(=O)(=O)Cc2cccc(Cl)c2)CCN1C(=O)c1ccc(C2CCCCC2)cc1 (stereo not drawn) ?
FUS suppressor: inactive; aSyn yeast inh: -9%; Abeta rescue: inactive; TDP-43 yeast inh: 23%

What do the screens show for `CCCOc1ccccc1N/C(=N/c1nc(C)cc(C)n1)NC(=O)COc1ccc(OC)cc1`?
Mito fusion act: 9%; FUS suppressor: inconclusive; aSyn yeast inh: -26%; Abeta rescue: inactive; TDP-43 yeast inh: 2.2µM*

Results for CN(CC1COc2ccccc2O1)C(=O)CSc1ncnc2sccc12 (stereo not drawn) ?
Mito fusion act: 8%; FUS suppressor: inconclusive; aSyn yeast inh: 10%[1.84 µM]; Abeta rescue: inactive; TDP-43 yeast inh: 18µM*

Results for Cc1ccc[n+](CC(=O)Nc2cccc([N+](=O)[O-])c2)c1 ?
Mito fusion act: 0%; FUS suppressor: inactive; aSyn yeast inh: 1%; Abeta rescue: inactive; TDP-43 yeast inh: -1%

What do the screens show for `O=C(CSc1ccc2c(c1)OCCO2)Nc1ccc(Br)cn1`?
Mito fusion act: -4%; FUS suppressor: inactive; aSyn yeast inh: 2%; Abeta rescue: inactive; TDP-43 yeast inh: 13µM*

Results for O=C1Cc2ccccc2N1c1ccccc1 ?
Mito fusion act: 2%; FUS suppressor: inactive; aSyn yeast inh: 5%; Abeta rescue: inactive; TDP-43 yeast inh: inconclusive

How did O=C(C1COc2ccccc2O1)N1CCN(S(=O)(=O)c2cc(F)ccc2F)CC1 (stereo not drawn) do in these assays?
Mito fusion act: 1%; FUS suppressor: inactive; aSyn yeast inh: -2%[1.84 µM]; Abeta rescue: inactive; TDP-43 yeast inh: 28µM*

How did COc1ccccc1C(=O)N1CCN(C(=O)c2oc3c(C)c(C)ccc3c2C)CC1 do in these assays?
FUS suppressor: inactive; aSyn yeast inh: 1%; Abeta rescue: inactive; TDP-43 yeast inh: 32µM*

How did C[C@H](c1ccccc1)N1C[C@@H](COCc2ccccc2)Oc2cc(N3CC[C@@H](O)C3)ccc2S1(=O)=O do in these assays?
FUS suppressor: inactive; aSyn yeast inh: 0%; Abeta rescue: inactive; TDP-43 yeast inh: 28µM*

How did O=C(NNc1ccccc1F)c1cccs1 do in these assays?
aSyn yeast inh: 4%

What do the screens show for `O=C(OC12CCCN(C1)/C(=C/c1ccccc1)C2)c1ccc(Cl)cc1` (stereo not drawn)?
FUS suppressor: inactive

Results for CCOc1ccc(CCNC(=O)c2cnc3c(-c4ccccc4)c(C)nn3c2C)cc1OCC ?
FUS suppressor: inactive; Abeta rescue: inactive; TDP-43 yeast inh: 4%

Results for COc1ccc(Cl)c2sc(N3CCN(C(=O)c4ccco4)CC3)nc12 ?
Mito fusion act: 22%; FUS suppressor: inactive; aSyn yeast inh: 17%; Abeta rescue: inactive; TDP-43 yeast inh: 18µM*

What do the screens show for `Cc1nc(Sc2ccccc2)c(C#N)c(C)c1[N+](=O)[O-]`?
Mito fusion act: -9%; FUS suppressor: inactive; aSyn yeast inh: 1%; Abeta rescue: inconclusive; TDP-43 yeast inh: 7.1µM*

What do the screens show for `Fc1ccc(CNC(=S)Nc2ccc(Cl)cc2)cc1`?
Mito fusion act: -20%; FUS suppressor: inactive; aSyn yeast inh: 0%; Abeta rescue: inactive; TDP-43 yeast inh: inconclusive

Results for O=[N+]([O-])c1ccccc1/C=N/N1CCN(c2ccncc2S(=O)(=O)N2CCCCC2)CC1 ?
Mito fusion act: 11µM*; FUS suppressor: inactive; aSyn yeast inh: 26%; Abeta rescue: inactive; TDP-43 yeast inh: inconclusive

What do the screens show for `CCCCCSc1nc2sc3c(c2c(=O)n1-c1ccccc1)CCN(C(C)=O)C3`?
FUS suppressor: inactive; Abeta rescue: inactive; TDP-43 yeast inh: inconclusive

Results for C/C(=N\Nc1ccc(C(=O)O)cc1)c1ccc(-n2ccnc2)cc1 ?
Mito fusion act: -5%; FUS suppressor: inactive; aSyn yeast inh: 11%; Abeta rescue: inactive; TDP-43 yeast inh: 19%

What do the screens show for `N/C(=N\OC(=O)c1ccco1)c1cccc(Br)c1`?
Mito fusion act: 2%; FUS suppressor: inactive; aSyn yeast inh: -24%; Abeta rescue: inactive; TDP-43 yeast inh: 11µM*

What do the screens show for `COCCCN1C(=O)[C@H](CC(=O)NCc2cccc(C(F)(F)F)c2)[C@]2(C(=O)OC)CCCCC=C12`?
FUS suppressor: inactive

How did COc1cccc(Cn2c(SCC(=O)N(C)c3ccccc3)nc3ccccc32)c1 do in these assays?
FUS suppressor: inconclusive; Abeta rescue: inactive; TDP-43 yeast inh: 18µM*

Results for CC(=O)N(O)c1ccc(C=Cc2ccccc2)cc1 ?
FUS suppressor: inactive; aSyn yeast inh: 2%; Abeta rescue: inactive; TDP-43 yeast inh: 14µM*

What do the screens show for `O=C(NC(=S)Nc1ccc(N2CCOCC2)c(Cl)c1)c1cccs1`?
Mito fusion act: 21%; FUS suppressor: inactive; aSyn yeast inh: -2%; Abeta rescue: inconclusive; TDP-43 yeast inh: 9%

Results for CN(C)c1ccc(N=Cc2ccncc2)cc1 ?
aSyn yeast inh: 0%

How did COC(=O)[C@]1(C)N[C@H](CN(C)S(=O)(=O)c2ccc(-c3ccccc3)cc2)[C@@H]2C(=O)N(C)C(=O)[C@@H]21 do in these assays?
FUS suppressor: inactive; aSyn yeast inh: 3.2µM*; Abeta rescue: inactive; TDP-43 yeast inh: -2%

How did COc1ccc(C(C#N)c2ccc(Cl)nn2)cc1 (stereo not drawn) do in these assays?
Mito fusion act: -5%; FUS suppressor: inactive; aSyn yeast inh: -8%; Abeta rescue: inactive; TDP-43 yeast inh: 23%

What do the screens show for `COc1ccc(NC(=O)c2sc3nc(N4CCCC4)c4c(c3c2N)CC(C)(C)OC4)cc1`?
Mito fusion act: 13µM*; FUS suppressor: inactive; aSyn yeast inh: -1%; Abeta rescue: inactive; TDP-43 yeast inh: inconclusive

What do the screens show for `O=Cc1ccc(OC(=O)/C=C/c2ccccc2)cc1`?
Mito fusion act: 12%; FUS suppressor: inactive; aSyn yeast inh: 25%; Abeta rescue: inactive; TDP-43 yeast inh: 18µM*

How did COc1ccc(-c2cnc(C)o2)cc1S(=O)(=O)Nc1c(C)cc(C)cc1C do in these assays?
FUS suppressor: inactive; Abeta rescue: inactive; TDP-43 yeast inh: 25µM*
